{"source": "paper PMC12136788", "binders": {"B1": {"name": "75522086_75522670_732_CDS_ENSMUSG00000026213_ENSMUST00000113553|mouse|control|control (ssRNA)", "RNA": "GGGAGUUCUACAGUCCGACGAUCCAGGAGACGCAGGGAGCUGUCUAAGCUCCUGAGCGCAUUGUAGCUGAAGUCGGCAGAAAGCAAGGCUAGCCAGGGGAGGGCAGAGCAGAGAUCCCCACCACAGGCUGACAAGAGCUCCUCCAACAGAGGAUUGAGCAUCA"}, "B2": {"name": "chr1:244855233:244855234:+_ENSG00000121644_ENST00000302550|hu_mus|hu_hu_hu_mus_True|28_88 (ssRNA)", "RNA": "GGGAGUUCUACAGUCCGACGAUCCAUCAGAUGGUAGGCGUUGCCCUUGUAUUCUUUCCCCAGUUCUUCUACAAUUUUCUCUAUAUCAUCUUCUAGAAAGUCCGUACUCCCUAAAACAACAGCUUCUUUAAAUUUAAAUGUUUCCAACAGAGGAUUGAGCAUCA"}, "B3": {"name": "chr7:118222036:118222037:-_ENSMUSG00000005610_ENSMUST00000162415|mus_mus|FALSE|FALSE (ssRNA)", "RNA": "GGGAGUUCUACAGUCCGACGAUCAUCAAAGUUUGGUGCAUCUUCUGCCAAUCGCAGACAUAGCUGAGCAUACAGCGAGCUAUACUUUGGCUCUUCUAAGGCUUUGUCCACAAUCAGCAGUAUGACCCCUUUAAGGAUGAGUUUCAACAGAGGAUUGAGCAUCA"}, "B4": {"name": "chr15:25293464:25293465:-_ENSMUSG00000045763_ENSMUST00000058845|mus_hu|motif|central (ssRNA)", "RNA": "GGGAGUUCUACAGUCCGACGAUCAAAAAUAUCUGGAGAGGAAGAAUGGAGGAUUGGCAUUGAGAUCCAUGUGGACAAGCGGAGUGGGCUCUGUCUGAAAGCUGGCAUUCAUCCACAACAUUAAAAAAAUAUCAAAAUAAGAAACAACAGAGGAUUGAGCAUCA"}, "B5": {"name": "chr15:25293464:25293465:-_ENSMUSG00000045763_ENSMUST00000058845|mus_mus|motif|central (ssRNA)", "RNA": "GGGAGUUCUACAGUCCGACGAUCAAAAAUAUCUGGAGAGGAAAAAUGGAGGGUUGGCAUUGAGAUACAUGUGGACAAGCGGAGUGGGCUCCGUCUGAAAGUUGGCAUUCAUCCACGAACGUUUAAAAAAAUACCAAAAAAAUUCAACAGAGGAUUGAGCAUCA"}, "B6": {"name": "chr15:25293464:25293465:-_ENSMUSG00000045763_ENSMUST00000058845|mus_hu|FALSE|FALSE (ssRNA)", "RNA": "B4 RNA with G80U, G81A"}, "B7": {"name": "chr9:122046571:122046572:+_ENSMUSG00000038145_ENSMUST00000120173|mus_mus|FALSE|FALSE (ssRNA)", "RNA": "GGGAGUUCUACAGUCCGACGAUCCUGAAAUUUGUUGCUGAAGCCAAAGUCUGUCAACUUCACAAGACCUUGUUUUUCAAAAAAGACUACAUUCUCUGGUUUCAAGUCUCUGUGGACCACAUGGAGUUUAUGGCAAUAAGAUAUCAACAGAGGAUUGAGCAUCA"}, "B8": {"name": "chr1:46159212:46159213:+_ENSG00000159596_ENST00000372025|hu_mus|hu_hu_hu_mus_True|38_58 (ssRNA)", "RNA": "GGGAGUUCUACAGUCCGACGAUCUCUGAUCCCUCCCAAGAAAGCUAGGAAACCGGCUCCAUAAGCCAUCUGAGUGAAAGCUAAUAUGGGGAUAUAAGUUUUUGUCAUUACCAUGAGAAGUGGGGGAGCAGUAAAGGGGAUUAACAACAGAGGAUUGAGCAUCA"}, "B9": {"name": "chr18:38477064:38477065:+_ENSMUSG00000060450_ENSMUST00000072376|mus_hu|motif|central (ssRNA)", "RNA": "GGGAGUUCUACAGUCCGACGAUCUGCAGAUAUAAUUCAAGAACAUUCAGCUUGGGAAUAUAUUAAGCUUUCUCCGGUUCCAGCAGAGGAAAUAAAAACAUGUGUUCCUGGAAUUAAUAUUAAAAUCAUCCUUACAAACAGAAGCAACAGAGGAUUGAGCAUCA"}, "B10": {"name": "chr5:128448638:128448639:+_ENSG00000066583_ENST00000173527|hu_mus|hu_hu_hu_mus_False|8_98 (ssRNA)", "RNA": "GGGAGUUCUACAGUCCGACGAUCGGCACUCGCCUUAAUUAGAUUCUGAAUUUCCUUGAACUUCGGGUGGUCUUUGUCAGCCACCAGCUGUAGGAGGACAGCCUCACUAGUGGUCACGAUGAUCCCAGUUCGAGCGAGACGCUCCAACAGAGGAUUGAGCAUCA"}, "B11": {"name": "chr12:39763582:39763583:-_ENSG00000139116_ENST00000544797|hu_mus|hu_hu_hu_mus_False|1_28 (ssRNA)", "RNA": "GGGAGUUCUACAGUCCGACGAUCCUCUAGGAACUGGGCAUUCACUUUGAAUUCAGGAGGGGGCAGCCCGUUUUUAAUCGCUGAGGUCUUUUUCUCAUCAAUACUCUUAAAAAGGUGUCUAACAGCACGAGAGAUGAUACCCAGCAACAGAGGAUUGAGCAUCA"}, "B12": {"name": "chr8:86505109:86505110:+_ENSMUSG00000005469_ENSMUST00000005606|mus_mus|motif|central (ssRNA)", "RNA": "GGGAGUUCUACAGUCCGACGAUCCUUGUGCUUCACCAGCAUCACUCGCCCAAAGGAGCCGGUGCCAAGGGUCUUGAUUCGGUCAAACUGAUCCAACUGGGCUGUAUUCUGAGAAGGGGUCUCCCAUUUUUUCAGGAAAUCUUCCAACAGAGGAUUGAGCAUCA"}, "B13": {"name": "chr15:74751088:74751089:-_ENSG00000138629_ENST00000361351|perfect_dup|FALSE|FALSE (ssRNA)", "RNA": "GGGAGUUCUACAGUCCGACGAUCCGGGUCUGGAACAGAUUCCUGGAGCUUGCCAGCAAUAAGCUGCUUCAGAAAUGAAAUGCUAUAGCCCCCUAGGGAAUAUUCUCCCAGUUCUGUCUCUGGCAACUGAAGAAUAGAUUUUGGCAACAGAGGAUUGAGCAUCA"}, "B14": {"name": "chr3:100366718:100366719:-_ENSMUSG00000008763_ENSMUST00000008907|mus_hu|FALSE|FALSE (ssRNA)", "RNA": "GGGAGUUCUACAGUCCGACGAUCAUUCUUAAAGAAAAAUCUAUUAUCUGUUAGCAUGAUUGGAGCACUGCAAUGUAUAUGCUAGUAAUAUGGUGUGUAAUUUCACAAGCAAUUUUAUGAGUUCUGCAAUUGCUAGGCUCAAACCAACAGAGGAUUGAGCAUCA"}, "B15": {"name": "chr1:153198750:153198751:+_ENSMUSG00000023150_ENSMUST00000023918|perfect_dup|FALSE|FALSE (ssRNA)", "RNA": "GGGAGUUCUACAGUCCGACGAUCUUCUGGAUUGAGAUCAUCCAACUUCACAUGAGAAACUCCAUGAGGGUCACUGUCACUAUUGAAGAUUUCAAAUAGAUAGGGGCUACAGCAAGCCAGGACUGCCCUGUGUGCUAGCAUCUCCAACAGAGGAUUGAGCAUCA"}, "B16": {"name": "chr2:48034705:48034706:-_ENSG00000138081_ENST00000403359|hu_hu|FALSE|FALSE (ssRNA)", "RNA": "GGGAGUUCUACAGUCCGACGAUCCAUAGAAAGAACGUACAUACUGGGACAUGAGUACAGUUACAGCAAGUCUAGGUGUGCUAACAAAACAGGGCACAUUCAAGUACAGUAAGAUUUUGCUUGAAAUUAAAAACAAACUACAUGCAACAGAGGAUUGAGCAUCA"}}, "note": "Substitutions are numbered along the chain they refer to. Whole data set: some 24,000 sequences, median “enrichment r” near 0.99, cut for the highest 2% near 3.7. What follows is part of a selection rich in the highest values, with near analogues and random picks from the rest."}
{"target": "T1, UNK ZnF1-3 (human, UniProt Q9C0B0 31-174)", "T1 sequence": "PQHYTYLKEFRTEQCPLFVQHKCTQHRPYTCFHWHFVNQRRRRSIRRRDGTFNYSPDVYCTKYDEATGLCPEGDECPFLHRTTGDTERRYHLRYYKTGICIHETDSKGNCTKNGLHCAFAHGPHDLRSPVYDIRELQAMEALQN", "experiment": "nsRBNS (natural sequence RNA bind-n-seq); RBNS binding buffer (assumed for nsRBNS): 25 mM Tris pH 7.5, 150 mM KCl, 3 mM MgCl2, 0.01% Triton X-100, 500 ug/ml BSA, 20 U/ml SUPERase-In, 4 C; UNK is unkempt and MSI1 is Musashi-1; names of the RNAs are library labels; protein concentration not given here; high values mean tight binding", "units": {"binding signal": "enrichment R"}}
{"binder": "B1", "binding signal": 1.21}
{"binder": "B2", "binding signal": 1.19}
{"binder": "B3", "binding signal": 0.544}
{"binder": "B4", "binding signal": 8.1}
{"binder": "B5", "binding signal": 3.28}
{"binder": "B6", "binding signal": 15.3}
{"binder": "B7", "binding signal": 0.833}
{"binder": "B8", "binding signal": 1.29}
{"binder": "B9", "binding signal": 2.14}
{"binder": "B10", "binding signal": 0.656}
{"binder": "B11", "binding signal": 1.45}
{"binder": "B12", "binding signal": 1.11}
{"binder": "B13", "binding signal": 1.14}
{"binder": "B14", "binding signal": 0.664}
{"binder": "B15", "binding signal": 5.29}
{"binder": "B16", "binding signal": 1.25}
